RORg inh – ROR gamma (mouse) transcription inhibition; AID 2551; hit rate 5.4% among 310,000; Potency, µM (titrated, usually from 53.6 µM), inactives show at the highest dose activity change, negative = inhibition, most hits filed as inhibitors; Drosophila S2 Gal4-RORgamma UAS-luciferase reporter, 20 h; P51450; also: potency is read from the fitted curve at half-maximal effect; nearly all actives have a fitted effect of over 60% in size
Target sequence (P51450 whole entry, looked up, the tested form may be a part): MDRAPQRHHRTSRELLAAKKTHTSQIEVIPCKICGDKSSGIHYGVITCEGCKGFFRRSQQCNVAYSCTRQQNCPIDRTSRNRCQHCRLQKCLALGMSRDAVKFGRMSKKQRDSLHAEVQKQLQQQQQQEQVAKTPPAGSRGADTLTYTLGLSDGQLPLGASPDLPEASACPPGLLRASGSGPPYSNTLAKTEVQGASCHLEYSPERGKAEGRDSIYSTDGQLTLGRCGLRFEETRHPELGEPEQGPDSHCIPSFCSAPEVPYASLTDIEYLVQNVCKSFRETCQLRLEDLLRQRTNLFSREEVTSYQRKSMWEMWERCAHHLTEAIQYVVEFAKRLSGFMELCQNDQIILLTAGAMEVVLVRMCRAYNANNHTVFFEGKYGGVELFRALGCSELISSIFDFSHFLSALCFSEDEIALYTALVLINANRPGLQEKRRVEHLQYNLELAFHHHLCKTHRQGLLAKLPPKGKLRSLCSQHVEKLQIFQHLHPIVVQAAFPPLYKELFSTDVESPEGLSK
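Schneider cells (Drosophila), stable Gal4 DBD–ROR gamma + UAS-luc; 1 hr cmpd preincubation; Cu2+ induction 700 uM final; 20 hr ambient; luminescence.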
GALK inh – blocks human galactokinase activity; hit rate 0.007% among 270,000; P51570; Potency, µM (highest dose often 57.5 µM), without a hit: at the top dose activity change, negative = inhibition, usual class: inhibitors; Purified GALK, Kinase-Glo residual ATP luminescence; AID 1868; also: potency is read from the fitted curve at half-maximal effect
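Kinase-Glo Plus luminescence measured ATP left after a 1 h room-temperature reaction. The reaction used 5 nM GALK, 100 uM galactose and 35 uM ATP at pH 8.0 (20 mM HEPES, 5 mM MgCl2, 60 mM NaCl, 1 mM DTT, 0.01% BSA).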
TrxR1 inh – inhibitors of rat thioredoxin reductase 1. O89049. recombinant rTrxR1, NADPH fluorescence consumption, selenite substrate. Potency, µM (highest dose often 114 µM), for the others: at the top dose activity change, negative = inhibition, hits mostly inhibitors. hit rate 1% among 390,000. AID 588453; also: potency is read from the fitted curve at half-maximal effect; nearly all actives have a fitted effect of over 65% in size
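Rat TrxR1 (90 nM in the dispensed reagent) was pre-reduced with 400 uM NADPH for 5 min at room temperature, then incubated with compound for 15 min. After 400 uM selenite was added, NADPH fluorescence (Ex 340/Em 450 nm) was followed for 8 min.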
Coupling enz – coupling enzyme interference in Giardia aldolase counter-screen; coupling enzyme system counterscreen, AmpLite Red fluorescence; activity change, negative = inhibition, % at 58.2 µM, hits read low; hit rate 0.67% among 290,000; AID 2472; in the data active = activity change below about -30%
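Final compound at 57.5 uM, incubated 10 min at RT with coupling enzyme reagent (glyceraldehyde-3-phosphate), then 20 min with substrate and AmpLite Red detection. Fluorescence read at 525/598 nm; tests interference with the coupling assay, not aldolase inhibition.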
TrxR1 substrate – is turned over as a substrate by rat TrxR1; Potency, µM (series often up to 114 µM), inactives show top-dose activity change, negative = substrate turnover; purified TrxR1 substrate turnover, NADPH consumption readout; O89049; hit rate 0.01% among 390,000; also: potency is read from the fitted curve at half-maximal effect; nearly all actives have a fitted effect of over 50% in size
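Rat TrxR1, dispensed at 90 nM, was prereduced with 400 uM NADPH (final) for 5 min at ~22 deg C, then incubated with compound 15 min before 400 uM selenite. A first-read NADPH fluorescence drop versus no-compound background flagged substrates.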
VP16 counter – inhibits Gal4-VP16 luciferase reporter, ROR gamma counter-screen; Drosophila S2 Gal4-VP16 UAS-luciferase, luminescence, 20 h; Potency, µM (highest dose often 53.6 µM), inactives show at the highest dose activity, negative = inhibition, usual class: inhibitors; hit rate 3.5% among 310,000;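 also: Gal4-VP16 expression switched on by copper sulfate through the metallothionein promoter; potency is read from the fitted curve at half-maximal effect; nearly all actives have a fitted effect of over 50% in size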
Active calls of the source: *; ? = inconclusive; . = not tested or not shown; [ ] = another dose, or the depositor's remark. Hits are enriched below; roughly 5.9% of the tested compounds scored in any of these assays. Unless noted, calls follow the shape of the dose curve; as a rule, active = well fitted curve in the direction sought with a large enough effect; inconclusive = small, poorly fitted or top-dose-only effect, or another doubt; inactive = no such curve, though single readings can be large; an effect the other way counts as inactive or inconclusive. % is scaled to controls: 0 for no effect and ±100 for the full control effect.

SMILES	RORg inh	GALK inh	TrxR1 inh	Coupling enz	TrxR1 substrate	VP16 counter
COC(=O)CCCSc1nccn1-c1ccccc1	0.3%	7.7%	9.8%	0.0	-4.0%	-13.5%
Cc1ccc(NC2=C/C(=N/S(=O)(=O)c3cccs3)c3ccccc3C2=O)cc1C	?	2.0%	11.8%	-25.9	-2.4%	-27.7%
COc1ccc(S(=O)(=O)N2CCN(c3ccccc3F)CC2)cc1-c1noc(C)n1	.	.	22.8%[0.457 µM]	.	12.8%	.
S=c1[nH]nc(CSCCOc2ccc(Cl)cc2Cl)o1	3.98µM*	.	6.7%	11.3	10.9%	3.16µM*
O=C(NC(=S)NCCN1CCOCC1)c1cccc(Cl)c1	11.2µM*	-1.5%	11.6%	.	6.7%	?
COc1cc(NC2CCCCC2O)c2nc(-c3ccc(Cl)cc3)ccc2c1 (configuration not stated)	-3.5%	3.9%	4.2%	-31.0*	1.6%	-7.9%
O=C1CN(C(=O)c2ccccc2C(F)(F)F)C(c2ccccc2)c2cc(F)ccc2N1 (configuration not stated)	.	.	8.0%	.	-6.1%	.
Cc1cc(C(=O)c2ccc(Cl)cc2)c(NC(=O)CCl)s1	10µM*	-2.5%	3.98µM*	4.3	13.3%[57.1 µM]	?
Cc1ccccc1N/C(=N/S(=O)(=O)c1ccccc1)c1ccc(F)cc1	3.4%	11.3%	16.8%	-0.2	-6.2%	-14.7%
Cc1cccc(NC(=S)N2CCN(c3cc(C)ccc3C)CC2)c1	3.98µM*	-0.2%	6.5%[0.0914 µM]	1.9	-7.1%	5.62µM*
CN(C(=O)CN1C(=O)/C(=C/c2ccccc2Cl)SC1=S)C1CCS(=O)(=O)C1 (configuration not stated)	10µM*	5.7%	-0.2%	-1.5	-2.3%	?
Cc1ccccc1NC1=C/C(=N\S(=O)(=O)c2cccs2)c2ccccc2C1=O	3.98µM*	-5.8%	-29.9%	-45.5*	-9.2%	5.62µM*
COC(=O)c1sc2nc(SCC(=O)N(C)c3ccccc3)n(N)c(=O)c2c1C	-1.5%	-0.6%	15.9%	-0.7	4.6%	-14.0%
Cc1nc(C(=O)NCC(=O)c2ccc(Cl)cc2)c(C(F)(F)F)o1	?	0.8%	27.9%	2.7	8.8%	12.7%
Cc1ccccc1NC(=S)NCc1cccs1	?	-2.2%	2.6%[57.1 µM]	1.0	5.5%[57.1 µM]	?
COc1ccc(NC(=S)N/C(=N/S(=O)(=O)c2ccc(C)cc2)c2ccccc2)cc1	-89.3%	-2.3%	22.4µM*	1.6	-1.7%	-26.2%
Oc1c(Br)cc(Br)cc1C=NCc1ccc(F)cc1	10µM*	1.7%	-13.1%	-18.0	-7.1%	?
Cc1cccc(C)c1NC(=O)c1ccc(-n2cncn2)nc1	-17.0%	0.5%	-3.7%	3.2	2.8%	-0.1%
Cc1ccc2c(c1)N(CC(=O)N1CCCCCC1)C(=O)c1cccnc1O2	-4.7%	2.8%	19.1%[57.1 µM]	-0.1	7.9%[57.1 µM]	-6.1%
COc1cc([N+](=O)[O-])ccc1-c1ccc(/C=N\n2cnnc2)o1	-5.2%	6.3%	15.1%	-1.5	4.3%[2.29 µM]	-10.8%
Cc1cccc(CSC(Nc2ccc(F)cc2)=C(C#N)C#N)c1	?	-2.8%	-4.0%	3.4	-14.1%	?
COc1ccc(OCc2ccc(/C=N\NC(=O)c3sccc3C)o2)cc1	11.2µM*	-4.8%	?	.	-0.3%	?
CCOC(=O)C1=C(C)N(C)C(=O)NC1c1cccc(O)c1 (configuration not stated)	5.7%[0.365 µM]	1.5%	17.6%[57.1 µM]	-0.8	13.0%[57.1 µM]	.
Fc1cccc(/C=N/NC(=S)Nc2ccccc2Cl)c1	0.708µM*	-0.4%	-17.0%	0.4	-16.0%	1µM*
Cc1ccc(NC(=O)COc2ccc(-c3nn(C)c(=O)c4ccccc34)cc2)cc1	.	.	23.6%	.	4.7%	.
O=C(NCCCCCCNC(=O)OCc1ccccc1)OCc1ccccc1	.	.	21.0%[11.4 µM]	.	12.7%[57.1 µM]	.

Assay outcomes as filed in PubChem BioAssay.
